Test results published in PubChem BioAssay (EPA / NIEHS).
Active and inactive are the calls of the source. How the source made its calls: active means hit-call score of the fitted dose curve at least 0.9, where 1 is the maximum; inactive means score below 0.9.

read-out: TIMP metallopeptidase inhibitor 2 (TIMP2), TIMP2 (gene 7077); assay: BSK_KF3CT_TIMP2: BioMAP Diversity Plus: KF3CT Assay for TIMP metallopeptidase inhibitor 2 (TIMP2) Biomarker Activity (AID 2283071); settings: primary human keratinocytes with fibroblasts; actives raise or lower the signal
Experimental: BSK_KF3CT is a cell-based, multiplexed-readout assay that uses keratinocytes and foreskin fibroblasts, a human skin primary cell co-culture, with measurements taken at 24 hours after chemical dosing in a 96-well plate.BSK_KF3CT_TIMP2 is an assay component measured in the BSK_KF3CT assay. It measures TIMP-2 antibody related to regulation of gene expression using ELISA technology.Data from the assay component BSK_KF3CT_TIMP2 was analyzed into 1 assay endpoint. This assay endpoint, BSK_KF3CT_TIMP2, was analyzed with bidirectional fitting relative to DMSO as the negative control and baseline of activity. Using a type of binding reporter, gain or loss-of-signal activity can be used to understand changes in the signaling as they relate to the gene TIMP2. Furthermore, this assay endpoint can be referred to as a primary readout, because this assay has produced multiple assay endpoints where this one serves a signaling function. To generalize the intended target to other relatable targets, this assay endpoint is annotated to the protease inhibitor intended target family, where the subfamily is metalloproteinase inhibitor.
The levels of cell surface (or secreted, indicated by the prefix "s") biomarker endpoints were measured by ELISA. Overt cytotoxicity to cells in confluent adherent cultures (all systems other than the BT system) was assessed by measuring total protein levels using sulforhodamine B (SRB) staining in parallel cultures at the time of biomarker measurements, indicated as SRB endpoints. For proliferation assays for adherent cell types, individual cell types are cultured at sub-confluence and relative cell numbers quantified by SRB staining at time points optimized for each system (48 h: 3C and CASM3C systems; 72 h: BT and HDF3CGF systems; 96 h: SAg system). SRB was performed by staining cells with 0.1% SRB after fixation with 10% TCA and reading wells at 560 nm.Viability and proliferation of PBMC (T cells) was quantified by Alamar Blue reduction for the SAg and BT systems. For PBMC viability (referred to as PBMC Cytotoxicity within the assay endpoint names), cells were plated (75,000/well in a 96-well plate) and then chemical samples added for 1 h before addition of activators, SEB and TSST-1 (20 ng/mL final concentration each). Cells were incubated for 90 h. Then, Alamar Blue (20 uL/well) (Invitrogen, Cat DAL1100) was added for 6 h, and the plates were read with a fluorescence microplate reader at 546/580 nm (excitation/emission). For PBMC proliferation, cells were plated and activated as above but incubated for only 16 h prior to addition of Alamar Blue. Plates were read after 6 h.

Row | Compound | outcome | AC50
1 | Cc1c2ccccc2c(C)c2c1ccc1ccccc12 | inactive | 
2 | CC(C)(C)c1cc(/C=C2\SC(N)=NC2=O)cc(C(C)(C)C)c1O |  | 11.5 µM (active)
3 | Clc1cc(Cl)c2c(c1)N=C1CCCCCN1C2 | inactive | 
4 | O=C1c2ccccc2C(=O)N1CCc1noc(-c2ccc(CN3CCCCCC3)s2)n1 | inactive | 
5 | CCCCOC(=O)CC(CC(=O)OCCCC)(OC(C)=O)C(=O)OCCCC | inactive | 
6 | CC(=O)N1CCN(c2ccc(OC[C@H]3CO[C@](Cn4ccnc4)(c4ccc(Cl)cc4Cl)O3)cc2)CC1 |  | 31.5 µM (active)
7 | O=c1ccc2ccccc2o1 | inactive | 
8 | NCc1cccc(C2CCN(C(=O)c3ccc(C#Cc4ccccc4F)o3)CC2)c1 |  | 8.8 µM (active)
9 | Cc1cc2c(cc1C(F)(F)F)N(C(=O)Nc1ccc(Oc3cccnc3C)nc1)CC2 |  | 23.8 µM (active)
10 | O=C1CCC(C2CCCCC2)CC1 | inactive | 
11 | Oc1ccc2ccccc2c1 | inactive | 
12 | C[C@]12CC[C@@H]3c4ccc(O)cc4CC[C@H]3[C@@H]1CC[C@H]2O | inactive | 
13 | CCCCCCCCOC(=O)c1cc(O)c(O)c(O)c1 |  | 13.2 µM (active)
14 | CC(O)CC(C)(C)O (stereo not given) | inactive | 
15 | CCCCCCCCOc1ccc(C(=O)c2ccccc2)c(O)c1 | inactive | 
16 | Cc1cccc2ccccc12 | inactive | 
17 | CN1C(=O)CC[C@H]1c1cccnc1 | inactive | 
18 | Cc1ncc(CO)c(CO)c1O | inactive | 
19 | CN1C(=O)N(c2ccccc2Br)Cc2cnc(Nc3ccc4c(c3)OCC(CO)O4)nc21 (stereo not given) |  | 13.7 µM (active)
20 | COc1ccc2cc(S(=O)(=O)N[C@H](CC(=O)N[C@H](Cc3ccc(CN4[C@H](C)CCC[C@@H]4C)cc3)C(=O)N(C)C(C)C)c3ccc4c(c3)OCO4)ccc2c1 |  | 27.6 µM (active)

Row | Compound | outcome | AC50
21 | Cc1ccc(C(C)C)cc1 | inactive | 
22 | O=C(O)Cn1c(=O)n(Cc2ccc(Br)cc2F)c(=O)c2ccc(Cl)cc21 | inactive | 
23 | NC(=O)c1nc(-c2cccc(-c3cc(F)ccc3OCC(F)(F)C(F)(F)F)c2)n[nH]1 |  | 35 µM (active)
24 | CCN(CC)C(=O)c1cc(S(=O)(=O)Cc2ccccc2)c(N2CCC(c3ccccc3)CC2)cc1N(CC)CCN(C)C | inactive | 
25 | CC(C)(c1cc(Br)c(O)c(Br)c1)c1cc(Br)c(O)c(Br)c1 |  | 4.6 µM (active)
26 | O=c1c(-c2ccc(O)cc2)coc2cc(O)cc(O)c12 | inactive | 
27 | CCCOC(=O)c1cc(O)c(O)c(O)c1 |  | 1.49 µM (active)
28 | CCCCCCCCCCCO | inactive | 
29 | CC1(C)NC(=O)N(c2ccc([N+](=O)[O-])c(C(F)(F)F)c2)C1=O | inactive | 
30 | CCCCCCCCCCCCO |  | 30 µM (active)
31 | CCCC(=O)OCCC(C)C | inactive | 
32 | c1ccc2ccccc2c1 | inactive | 
33 | O=C(O)c1ccccc1-n1cc(C(=O)O)c(=O)c2cc(Nc3c(F)cc(F)cc3Cl)c(Cl)cc21 | inactive | 
34 | O=C1O[C@H]([C@@H](O)CO)C(O)=C1O | inactive | 
35 | Cc1oc2c(NC(=O)c3c(Cl)cccc3Cl)cccc2c1C(C)(C)O |  | 5.2 µM (active)
36 | CCCCCCCCCCCC[N+](C)(C)C |  | 27.8 µM (active)
37 | Clc1ccccc1C(c1ccccc1)(c1ccccc1)n1ccnc1 |  | 10 µM (active)
38 | OCCO | inactive | 
39 | O=C(O)Cc1cc(I)c(Oc2ccc(O)c(I)c2)c(I)c1 | inactive | 
40 | CCOC(=O)O[C@H](C)OC(=O)c1ccc2c(c1)cc(C(=O)NC1CCN(C(C)C)CC1)n2Cc1cc(-c2ccc(Cl)s2)on1 |  | 7.43 µM (active)
